Where “and” joins values, the source holds several entries; their conditions need not be identical. Equal values may be shown once. Results filed as inconclusive are left out. Where a call stands in place of a potency, no number is given. Calls of active or inactive are those of the source. Unless noted, the call rests on the fitted dose curve; in most records, active means well fitted curve in the direction sought with a large enough effect in the repeat runs; inconclusive means weak or mixed curves; inactive means no such curve, though single readings can be large; an effect the other way counts as inactive or inconclusive.
Assays:
[1] = qHTS assay for small molecule agonists of the p53 signaling pathway (AID 651631; calls by dose curve; further: nearly all actives have a fitted effect of over 15% in size; further: potency means the concentration at half of the fitted maximal effect)
Method in brief: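 Testing took place in human colorectal HCT-116 cells with stable p53RE-driven beta-lactamase. After 16 h of compound exposure at 37 °C, a FRET substrate was added and fluorescence recorded 2 h later.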

[2] = qHTS assay for small molecules that induce genotoxicity in human embryonic kidney cells expressing luciferase-tagged ATAD5 (AID 651632); further: nearly all actives have a fitted effect of over 15% in size
Method in brief: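 Concentration-response screen for ATAD5 upregulation in HEK293T luciferase reporter cells; 16 hr treatment at 37C, then luminescence after 30 min with Amplite at room temperature.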

[3] = qHTS assay for small molecule agonists of the p53 signaling pathway - cell viability (AID 651633; calls by dose curve; further: nearly all actives have a fitted effect of over 30% in size; further: potency means the concentration at half of the fitted maximal effect)
Method in brief: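 Viability counter-read: CellTiter-Glo luminescence (30 min, room temperature) in the same p53RE-bla plates. These plates had been exposed to compounds for 16 h at 37 C.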

[4] = qHTS assay for small molecules that induce genotoxicity in human embryonic kidney cells expressing luciferase-tagged ATAD5 - cell viability (AID 651634; calls by dose curve; further: nearly all actives have a fitted effect of over 25% in size; further: potency means the concentration at half of the fitted maximal effect)
Method in brief: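 15.5 hr compound or vehicle exposure of HEK293T cells expressing luciferase-tagged ATAD5 at 37C; live-cell protease activity is read by fluorescence after 30 min of CellTiter-Fluor.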

[5] = qHTS assay for small molecule disruptors of the mitochondrial membrane potential - cell viability (AID 720634; calls by dose curve; further: nearly all actives have a fitted effect of over 20% in size; further: potency means the concentration at half of the fitted maximal effect)
Method in brief: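 In this qHTS format, HepG2 cells plated overnight were pinned with compound, incubated 1 hr, and assayed for ATP luminescence with CellTiter-Glo after m-MPI dye addition.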

[6] = qHTS assay to test for compound auto fluorescence at 590 nm (red) in HepG2 cells (AID 720674)
Method in brief: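 We screened compounds on adherent HepG2 cells, incubating them for an hour at 37 C in 5% CO2 before reading emission at 590 nm under 540 nm excitation; values reflect equivalence to Rose Bengal sodium fluorescence.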

[7] = qHTS assay to test for compound auto fluorescence at 535 nm (green) in HepG2 cells (AID 720675)
[8] = qHTS assay to test for compound auto fluorescence at 460 nm (blue) in HEK293 cells (AID 720678)
Method in brief: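 Blue read-out at excitation 405 nm and emission 460 nm follows overnight compound exposure of HEK293 cells at 37C in 5% CO2. Activity is given as auto fluorescence equivalency to triamterene.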

[9] = qHTS assay to test for compound auto fluorescence at 590 nm (red) in HEK293 cells (AID 720679)
Method in brief: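 Red channel, Ex/Em 540/590nm; signal expressed as equivalency to Rose Bengal sodium. HEK293, 2,000 cells/well, 10% dialyzed FBS; 23 nL compound pinned after 4-5 hr attachment; overnight 37C/5% CO2 before reading.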

[10] = qHTS assay to test for compound auto fluorescence at 535 nm (green) in HEK293 cells (AID 720680)
[11] = qHTS assay to test for compound auto fluorescence at 460 nm (blue) in HEK293 cell free culture (AID 720681)
Method in brief: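 Blue fluorescence (Ex 405/Em 460 nm, triamterene-equivalent) was read immediately after pin transfer of compound or DMSO into medium (DMEM, 10% FBS) without cells.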

[12] = qHTS assay to test for compound auto fluorescence at 535 nm (green) in HEK293 cell free culture (AID 720682)
Method in brief: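 DMEM + 10% FBS, cell-free; cpd or DMSO pinned in; Ex485/Em535 read; output as fluorescein-equivalent signal.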

[13] = qHTS assay to test for compound auto fluorescence at 590 nm (red) in HEK293 cell free culture (AID 720683)
Method in brief: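 Red-channel autofluorescence of compounds in culture medium (DMEM, 10% FBS), no cells, measured at 540/590 nm. Rose Bengal sodium is the reference fluorophore for equivalence.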

[14] = qHTS assay to test for compound auto fluorescence at 590 nm (red) in HepG2 cell free culture (AID 720684)
Method in brief: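 Cell-free; medium MEM + 10% FBS; compound or DMSO added by pintool; read Ex 540/Em 590 nm; Rose Bengal sodium as red reference fluorophore.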

[15] = qHTS assay to test for compound auto fluorescence at 460 nm (blue) in HepG2 cells (AID 720687)
Method in brief: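 Blue-channel autofluorescence (Ex/Em 405/460 nm, triamterene-equivalent) was measured after 1 hr compound exposure at 37 C, 5% CO2. Cells were HepG2, plated overnight at 37 C in MEM plus 10% FBS.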

[16] = molecular target: Glucocorticoid receptor (Homo sapiens) (UniProt P04150); test: qHTS assay to identify small molecule antagonists of the glucocorticoid receptor (GR) signaling pathway (AID 720692; active means well fitted inhibition curve with a large enough effect in the signal ratio in the repeat runs, not every such curve was filed as active; the % refers to the signal ratio; further: potency means the concentration at half of the fitted maximal effect)
Method in brief: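 Tox21 10K library screened in concentration-response for blockade of dexamethasone (5 nM final)-induced GRE-bla reporter activity in HeLa cells; 18 h treatment, fluorescence read.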

[17] = qHTS assay for small molecule disruptors of the mitochondrial membrane potential (AID 720635); further: potency means the concentration at half of the fitted maximal effect
Method in brief: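 Mitochondrial membrane potential tracked with Mito-MPS dye, red aggregates (ex 540/em 590 nm) against green monomers (ex 490/em 535 nm). Compound treatment 1 hr at 37C, dye 30 min in HepG2.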

[18] = qHTS assay to test for compound auto fluorescence at 460 nm (blue) in HepG2 cell free culture (AID 720685)
Method in brief: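 Cell-free plates of MEM plus 10% FBS received 23 nL compound or DMSO vehicle; blue-channel (405/460 nm) intensity scored against triamterene as reference fluorophore.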

[19] = qHTS assay to test for compound auto fluorescence at 535 nm (green) in HepG2 cell free culture (AID 720686)
[20] = molecular target: Glucocorticoid receptor (Homo sapiens) (UniProt P04150); test: qHTS assay to identify small molecule agonists of the glucocorticoid receptor (GR) signaling pathway (AID 720691; active means well fitted activation curve with a large enough effect in the signal ratio in the repeat runs, not every such curve was filed as active; the % refers to the signal ratio)
Method in brief: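 Measures GR pathway activation through a GRE-beta-lactamase reporter stably integrated in HeLa cells, with 18 h compound treatment at 37 C and fluorescence detection using a FRET substrate.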

Glucocorticoid receptor (Homo sapiens), sequence (P04150 whole entry, looked up): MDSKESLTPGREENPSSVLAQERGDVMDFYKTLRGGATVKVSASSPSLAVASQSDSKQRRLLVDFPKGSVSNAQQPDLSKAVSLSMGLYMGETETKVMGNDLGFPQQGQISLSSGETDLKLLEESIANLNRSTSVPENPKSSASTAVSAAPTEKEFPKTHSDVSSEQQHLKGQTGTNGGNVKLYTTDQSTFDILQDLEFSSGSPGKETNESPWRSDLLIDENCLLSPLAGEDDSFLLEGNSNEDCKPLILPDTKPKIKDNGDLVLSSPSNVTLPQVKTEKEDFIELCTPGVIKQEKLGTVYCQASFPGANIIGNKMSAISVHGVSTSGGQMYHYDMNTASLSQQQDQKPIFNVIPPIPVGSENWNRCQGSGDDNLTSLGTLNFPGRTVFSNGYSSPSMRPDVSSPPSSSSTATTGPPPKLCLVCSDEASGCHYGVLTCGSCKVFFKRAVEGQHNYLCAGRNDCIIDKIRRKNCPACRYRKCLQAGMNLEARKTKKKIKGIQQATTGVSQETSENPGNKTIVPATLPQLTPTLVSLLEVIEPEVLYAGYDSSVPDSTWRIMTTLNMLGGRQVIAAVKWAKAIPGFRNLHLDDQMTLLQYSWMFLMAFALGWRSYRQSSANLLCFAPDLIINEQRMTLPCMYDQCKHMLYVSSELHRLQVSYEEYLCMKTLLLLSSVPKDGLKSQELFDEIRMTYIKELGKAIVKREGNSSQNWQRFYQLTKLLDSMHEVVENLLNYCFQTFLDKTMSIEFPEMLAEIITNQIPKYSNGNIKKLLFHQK

CC(c1ccc(O)cc1)c1ccc(O)cc1
Potency [1]: inactive | Potency [2]: inactive | Potency [3]: inactive | Potency [4]: inactive | Potency [5]: inactive | outcome [6]: inactive | outcome [7]: inactive | Potency [8]: inactive | outcome [9]: inactive | outcome [10]: inactive | Potency [11]: inactive | outcome [12]: inactive | outcome [13]: inactive | outcome [14]: inactive | Potency [15]: inactive | Potency [16]: inactive

Cn1cc(C2=C(c3cn(C4CCN(Cc5ccccn5)CC4)c4ccccc34)C(=O)NC2=O)c2ccccc21
Potency [1]: 7.5 µM (active) | Potency [2]: inactive | Potency [3]: inactive | Potency [4]: inactive | Potency [5]: inactive | Potency [17]: inactive | outcome [6]: inactive | outcome [7]: inactive | Potency [8]: inactive | outcome [9]: inactive | outcome [10]: inactive | Potency [11]: inactive | outcome [12]: inactive | outcome [13]: inactive | outcome [14]: inactive | Potency [18]: inactive | outcome [19]: inactive | Potency [15]: inactive | Potency [16]: 1.34 µM (active)

CC(C)OS(C)(=O)=O
Potency [1]: inactive | Potency [2]: inactive | Potency [3]: inactive | Potency [4]: inactive | Potency [5]: inactive | outcome [7]: inactive | Potency [8]: inactive | outcome [9]: inactive | outcome [10]: inactive | Potency [11]: inactive | outcome [12]: inactive | outcome [13]: inactive | Potency [18]: inactive | Potency [15]: inactive

CCN
Potency [1]: inactive | Potency [2]: inactive | Potency [3]: inactive | Potency [4]: inactive | Potency [5]: inactive | outcome [6]: inactive | outcome [7]: inactive | Potency [8]: inactive | outcome [9]: inactive | outcome [10]: inactive | Potency [11]: inactive | outcome [12]: inactive | outcome [13]: inactive | outcome [14]: inactive | Potency [18]: inactive | outcome [19]: inactive | Potency [15]: inactive | Potency [20]: inactive

NNC(=O)c1ccccc1
Potency [1]: inactive | Potency [2]: inactive | Potency [3]: inactive | Potency [4]: inactive | Potency [5]: inactive | outcome [6]: inactive | outcome [7]: inactive | Potency [8]: inactive | outcome [9]: inactive | outcome [10]: inactive | Potency [11]: inactive | outcome [12]: inactive | outcome [13]: inactive | outcome [14]: inactive | Potency [15]: inactive | Potency [20]: inactive

O=C(CCl)C(Cl)Cl
Potency [1]: 13.8 µM (active) | Potency [2]: inactive | Potency [3]: inactive | Potency [4]: 55 µM (active) | Potency [5]: 49 µM (active) | Potency [17]: 61.7 µM (active) | outcome [6]: inactive | outcome [7]: inactive | Potency [8]: inactive | outcome [9]: inactive | outcome [10]: inactive | Potency [11]: inactive | outcome [12]: inactive | outcome [13]: inactive | Potency [18]: inactive | outcome [19]: inactive | Potency [15]: inactive | Potency [16]: 35 µM (active)

CC(C)CCCCCOC(=O)c1ccccc1C(=O)OCCCCCC(C)C
Potency [1]: inactive | Potency [2]: inactive | Potency [3]: inactive | Potency [4]: inactive | Potency [5]: inactive | outcome [6]: inactive | outcome [7]: inactive | Potency [8]: inactive | outcome [9]: inactive | outcome [10]: inactive | Potency [11]: inactive | outcome [13]: inactive | outcome [14]: inactive | Potency [18]: inactive | outcome [19]: inactive | Potency [15]: inactive | Potency [20]: inactive | Potency [16]: inactive

CCCN(CC)CC1COC2(CCC(C(C)(C)C)CC2)O1 (centres undefined)
Potency [1]: inactive | Potency [2]: inactive | Potency [3]: inactive | Potency [4]: inactive | Potency [5]: inactive | outcome [6]: inactive | outcome [7]: inactive | Potency [8]: inactive | outcome [9]: inactive | outcome [10]: inactive | Potency [11]: inactive | outcome [12]: inactive | outcome [13]: inactive | outcome [14]: inactive | Potency [18]: inactive | outcome [19]: inactive | Potency [15]: inactive | Potency [20]: inactive | Potency [16]: inactive

COc1cc(N)c(Cl)cc1C(=O)NC1CN2CCC1CC2 (centres undefined)
Potency [1]: inactive | Potency [2]: inactive | Potency [3]: inactive | Potency [4]: inactive | Potency [5]: inactive | Potency [17]: inactive | outcome [7]: inactive | Potency [8]: inactive | outcome [9]: inactive | outcome [10]: inactive | Potency [11]: inactive | outcome [12]: inactive | outcome [13]: inactive | outcome [14]: inactive | Potency [18]: inactive | outcome [19]: inactive | Potency [15]: inactive | Potency [20]: inactive | Potency [16]: inactive

O=C1NCN(c2ccccc2)C12CCN(CC1COc3ccccc3O1)CC2 (centres undefined)
Potency [1]: inactive | Potency [2]: inactive | Potency [3]: inactive | Potency [4]: inactive | Potency [5]: inactive | outcome [7]: inactive | Potency [8]: inactive | outcome [9]: inactive | outcome [10]: inactive | Potency [11]: inactive | outcome [13]: inactive | outcome [14]: inactive | Potency [18]: inactive | outcome [19]: inactive | Potency [15]: inactive

COc1ccc(/C(=C/C(=O)N2CCOCC2)c2ccc(Cl)cc2)cc1OC
Potency [1]: inactive | Potency [2]: inactive | Potency [3]: inactive | Potency [4]: inactive | Potency [5]: inactive | outcome [6]: inactive | outcome [7]: inactive | Potency [8]: inactive | outcome [9]: inactive | outcome [10]: inactive | Potency [11]: inactive | outcome [13]: inactive | outcome [14]: inactive | Potency [18]: inactive | Potency [15]: inactive | Potency [20]: inactive | Potency [16]: inactive

Oc1ccc(C(c2ccc(O)cc2)(C(F)(F)F)C(F)(F)F)cc1
Potency [1]: 60.8 µM (active) and 54.5 µM (active) | Potency [2]: inactive | Potency [3]: 68.2 µM (active) and 43.3 µM (active) | Potency [4]: inactive | Potency [5]: inactive | Potency [17]: 2.72 µM (active) and 4.86 µM (active) | outcome [6]: inactive | outcome [7]: inactive | Potency [8]: inactive | outcome [9]: inactive | outcome [10]: inactive | Potency [11]: inactive | outcome [12]: inactive | outcome [13]: inactive | Potency [18]: inactive | outcome [19]: inactive | Potency [15]: inactive

CC(C)OC(=S)S
Potency [1]: inactive | Potency [2]: inactive | Potency [3]: inactive | Potency [4]: inactive | Potency [5]: inactive | outcome [6]: inactive | outcome [7]: inactive | Potency [8]: inactive | outcome [9]: inactive | outcome [10]: inactive | Potency [11]: inactive | outcome [12]: inactive | outcome [13]: inactive | Potency [18]: inactive | outcome [19]: inactive | Potency [15]: inactive

ClC(Cl)=C(Cl)Cl
Potency [1]: inactive | Potency [2]: inactive | Potency [3]: inactive | Potency [4]: inactive | Potency [5]: inactive | outcome [6]: inactive | outcome [7]: inactive | Potency [8]: inactive | outcome [9]: inactive | outcome [10]: inactive | Potency [11]: inactive | outcome [12]: inactive | outcome [13]: inactive | outcome [14]: inactive | Potency [18]: inactive | outcome [19]: inactive | Potency [15]: inactive
